The results in this text go back to paper PMC5700166.

Residue numbers refer to the chain shown, from its start.

Holding throughout (test): protein-binding microarray (PBM); PBM: ~300 nM protein, 6 mM HEPES pH 7.8, 80 mM KCl, 0.5 mM EDTA, 0.5 mM EGTA, 6% glycerol, 35 ng/ul poly-dIdC, 1% milk, 1 h, room temperature; Ap Aiptasia and Nv Nematostella (sea anemones) / Co Capsaspora / Aq Amphimedon (sponge) / Dm Drosophila / Hu human; RHD is the Rel homology domain; high values mean tight binding
What all share (conditions): dsDNA, one strand shown

For one assay, the target named is T1, GST-Ap-NF-kB RHD (Exaiptasia pallida (Aiptasia), UniProt A0A913YAJ5 2-422).
T1 sequence: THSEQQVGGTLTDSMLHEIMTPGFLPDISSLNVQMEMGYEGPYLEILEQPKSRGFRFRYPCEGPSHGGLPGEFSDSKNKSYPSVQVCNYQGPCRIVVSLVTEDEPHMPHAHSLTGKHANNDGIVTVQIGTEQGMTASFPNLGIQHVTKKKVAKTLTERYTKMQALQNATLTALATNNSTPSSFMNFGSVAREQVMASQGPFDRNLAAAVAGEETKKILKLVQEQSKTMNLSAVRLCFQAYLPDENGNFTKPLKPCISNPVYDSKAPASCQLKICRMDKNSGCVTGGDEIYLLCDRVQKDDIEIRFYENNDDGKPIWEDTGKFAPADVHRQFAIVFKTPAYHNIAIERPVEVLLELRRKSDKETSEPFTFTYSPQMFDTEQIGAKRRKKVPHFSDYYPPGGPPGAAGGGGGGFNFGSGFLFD

Assay [1] concerns the target T2, GST-Nv-NF-kB (Cys allele) (Nematostella vectensis, UniProt E5G601 2-411).
T2 sequence: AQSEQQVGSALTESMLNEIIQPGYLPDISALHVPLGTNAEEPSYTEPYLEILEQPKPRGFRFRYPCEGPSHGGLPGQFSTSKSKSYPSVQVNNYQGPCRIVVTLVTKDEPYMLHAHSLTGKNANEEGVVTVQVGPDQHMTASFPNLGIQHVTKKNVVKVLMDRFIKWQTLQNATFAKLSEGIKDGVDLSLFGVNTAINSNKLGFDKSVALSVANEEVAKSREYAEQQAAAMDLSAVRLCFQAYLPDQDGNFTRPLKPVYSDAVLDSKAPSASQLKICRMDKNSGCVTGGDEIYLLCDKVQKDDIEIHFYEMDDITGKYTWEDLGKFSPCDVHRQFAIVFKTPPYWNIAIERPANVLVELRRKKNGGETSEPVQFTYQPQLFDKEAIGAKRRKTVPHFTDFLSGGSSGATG

The target in assay [2] is T3, GST-Nv-NF-kB (Ser allele) (Nematostella vectensis, UniProt A7UNT2 2-411).
T3 sequence: T2 sequence with Q21R, C66S, S207N, E215Q, V217A, E225K, A268E, D399E

In the next assay the target is T4, GST-Co-NF-kB (Capsaspora owczarzaki, UniProt F1ARL5 200-546).
T4 sequence: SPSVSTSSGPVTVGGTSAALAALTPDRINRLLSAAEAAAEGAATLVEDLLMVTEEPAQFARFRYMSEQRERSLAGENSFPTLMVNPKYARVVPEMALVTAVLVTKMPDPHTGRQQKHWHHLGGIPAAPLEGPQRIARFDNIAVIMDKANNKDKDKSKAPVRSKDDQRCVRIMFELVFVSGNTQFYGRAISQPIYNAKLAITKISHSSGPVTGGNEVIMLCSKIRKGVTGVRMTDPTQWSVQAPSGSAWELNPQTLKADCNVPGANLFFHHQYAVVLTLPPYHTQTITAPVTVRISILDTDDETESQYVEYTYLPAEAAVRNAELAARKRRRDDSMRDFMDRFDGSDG

For the next assay, the target named is T5, GST-Dm-Relish (Drosophila melanogaster, UniProt Q94527 99-473).
T5 sequence: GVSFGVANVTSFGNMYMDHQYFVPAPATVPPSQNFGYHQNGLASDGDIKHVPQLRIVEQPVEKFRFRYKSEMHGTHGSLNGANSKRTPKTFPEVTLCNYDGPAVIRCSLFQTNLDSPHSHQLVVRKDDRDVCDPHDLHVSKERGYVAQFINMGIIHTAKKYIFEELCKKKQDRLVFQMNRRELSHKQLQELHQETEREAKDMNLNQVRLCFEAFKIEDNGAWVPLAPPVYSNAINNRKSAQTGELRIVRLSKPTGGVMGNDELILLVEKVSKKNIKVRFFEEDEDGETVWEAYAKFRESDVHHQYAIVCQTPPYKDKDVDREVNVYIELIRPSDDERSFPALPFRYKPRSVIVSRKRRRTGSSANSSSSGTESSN

The next assay deals with T6, GST-Aq-NF-kB (Amphimedon queenslandica, UniProt A9Y5G7 2-389).
T6 sequence: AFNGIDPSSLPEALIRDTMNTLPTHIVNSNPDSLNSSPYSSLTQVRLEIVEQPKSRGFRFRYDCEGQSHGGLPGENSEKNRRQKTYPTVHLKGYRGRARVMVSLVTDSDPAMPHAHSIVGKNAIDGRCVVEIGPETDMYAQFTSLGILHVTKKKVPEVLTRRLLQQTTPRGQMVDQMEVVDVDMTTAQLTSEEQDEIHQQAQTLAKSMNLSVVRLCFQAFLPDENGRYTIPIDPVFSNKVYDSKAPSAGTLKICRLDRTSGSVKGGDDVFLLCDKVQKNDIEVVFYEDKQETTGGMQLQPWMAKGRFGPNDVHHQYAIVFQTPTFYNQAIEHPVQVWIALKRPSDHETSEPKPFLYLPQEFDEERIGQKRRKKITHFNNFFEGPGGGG

For another assay, the target named is GST-Hu-p50 (Homo sapiens, UniProt P19838 7-356).
Chain of GST-Hu-p50 (P19838 7-356): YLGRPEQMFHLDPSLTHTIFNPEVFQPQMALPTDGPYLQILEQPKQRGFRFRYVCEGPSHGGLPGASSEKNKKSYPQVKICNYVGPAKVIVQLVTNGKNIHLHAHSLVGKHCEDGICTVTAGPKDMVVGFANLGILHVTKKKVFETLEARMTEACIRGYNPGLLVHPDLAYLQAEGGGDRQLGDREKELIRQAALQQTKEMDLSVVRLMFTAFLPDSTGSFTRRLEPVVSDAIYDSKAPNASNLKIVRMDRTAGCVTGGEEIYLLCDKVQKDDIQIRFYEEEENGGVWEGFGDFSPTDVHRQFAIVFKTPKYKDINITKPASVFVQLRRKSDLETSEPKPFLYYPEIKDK

In the case of “CCGATTAACATCAGGGAATTACCTGATGTTAATCGGGTCTTGATTCGCTTGACGCTGCTG”, the binding signal in the assay with GST-Ap-NF-kB RHD is 8.44 z-score; in assay [1] it was 9.55 z-score; in assay [2], 9.14 z-score; with GST-Co-NF-kB, 5.01 z-score; with GST-Dm-Relish, 8.83 z-score; in the assay with GST-Aq-NF-kB it was 9.49 z-score. In the assay with GST-Hu-p50, the binding signal worked out at 5.8 z-score.
Consider “CCGATTAACATCAGGGGATTTAATGATGTTAATCGGGTCTTGATTCGCTTGACGCTGCTG”, for which the binding signal was determined as 7.05 z-score in the assay with GST-Ap-NF-kB RHD; 8.23 z-score in assay [1]; 9.99 z-score in assay [2]; 3.58 z-score with GST-Co-NF-kB; 7.98 z-score with GST-Dm-Relish; 6 z-score with GST-Aq-NF-kB. The binding signal with GST-Hu-p50 was 6.98 z-score.
For “CCGATTAACATCATGGGGGGTAATGATGTTAATCGGGTCTTGATTCGCTTGACGCTGCTG”, the binding signal in the assay with GST-Ap-NF-kB RHD came to 3.64 z-score; in assay [1], 3.18 z-score; in assay [2], 2.78 z-score; in the assay with GST-Co-NF-kB, 5.06 z-score; with GST-Dm-Relish, 2.79 z-score; with GST-Aq-NF-kB, 3.56 z-score. This sequence yielded a binding signal in the assay with GST-Hu-p50 of 3.21 z-score.
With “CCGATTAACATCAAATTCCCAACTGATGTTAATCGGGTCTTGATTCGCTTGACGCTGCTG”, the binding signal turned out to be 2.17 z-score with GST-Ap-NF-kB RHD; 3.56 z-score in assay [1]; 3.7 z-score in assay [2]; 2.15 z-score with GST-Co-NF-kB; 3.39 z-score in the assay with GST-Dm-Relish; 2.22 z-score with GST-Aq-NF-kB. In the assay with GST-Hu-p50, this sequence displayed a binding signal of 2.66 z-score.
With “CCGATTAACATCAGGGAATGCCCTGATGTTAATCGGGTCTTGATTCGCTTGACGCTGCTG”, the binding signal with GST-Ap-NF-kB RHD came to 5.58 z-score; in assay [1], 7.18 z-score; in assay [2] it was 4.19 z-score; with GST-Co-NF-kB, 1.43 z-score; with GST-Dm-Relish, 7.7 z-score; in the assay with GST-Aq-NF-kB, 7.91 z-score. Moreover, the binding signal in the assay with GST-Hu-p50 was found to be 3.67 z-score.
Regarding “CCGATTAACATCAGAATCTCCCCTGATGTTAATCGGGTCTTGATTCGCTTGACGCTGCTG”, the binding signal with GST-Ap-NF-kB RHD stood at 7.81 z-score; in assay [1], 6.42 z-score; in assay [2], 6.73 z-score; with GST-Co-NF-kB, 6.25 z-score; in the assay with GST-Dm-Relish, 3.02 z-score; with GST-Aq-NF-kB, 5.81 z-score. Besides, the binding signal with GST-Hu-p50 was found to be 5.32 z-score.
Regarding “CCGATTAACATCATAATCCCCCATGATGTTAATCGGGTCTTGATTCGCTTGACGCTGCTG”, the binding signal was found to be 7.75 z-score with GST-Ap-NF-kB RHD; 6.81 z-score in assay [1]; 7.45 z-score in assay [2]; 6.17 z-score with GST-Co-NF-kB; 5.67 z-score with GST-Dm-Relish; 5.96 z-score with GST-Aq-NF-kB. Also, in the assay with GST-Hu-p50, the binding signal turned out to be 6.67 z-score.
For “CCGATTAACATCAAGGGGAAATCTGATGTTAATCGGGTCTTGATTCGCTTGACGCTGCTG”, the binding signal in the assay with GST-Ap-NF-kB RHD was 8.38 z-score; in assay [1], 9.53 z-score; in assay [2], 12.2 z-score; with GST-Co-NF-kB, 7.59 z-score; with GST-Dm-Relish, 6.04 z-score; in the assay with GST-Aq-NF-kB, 6.89 z-score. Moreover, in the assay with GST-Hu-p50, the binding signal stood at 7.08 z-score.
“CCGATTAACATCAGGGACCCCCCTGATGTTAATCGGGTCTTGATTCGCTTGACGCTGCTG”: the binding signal came to 8.29 z-score in the assay with GST-Ap-NF-kB RHD; 5.59 z-score in assay [1]; 4.4 z-score in assay [2]; 2.66 z-score with GST-Co-NF-kB; 9.78 z-score with GST-Dm-Relish; 8.21 z-score in the assay with GST-Aq-NF-kB. For the same sequence, the binding signal with GST-Hu-p50 stood at 5.07 z-score.
Regarding “CCGATTAACATCAGGGGACTCCATGATGTTAATCGGGTCTTGATTCGCTTGACGCTGCTG”, the binding signal was 6.58 z-score in the assay with GST-Ap-NF-kB RHD; 4.64 z-score in assay [1]; 4.65 z-score in assay [2]; 1.82 z-score with GST-Co-NF-kB; 7.69 z-score with GST-Dm-Relish; 4.63 z-score in the assay with GST-Aq-NF-kB. This sequence also displayed a binding signal with GST-Hu-p50 of 4.91 z-score.
